High-throughput results (PubChem)
The list is not random: actives were taken first. Their share in the collection is about 21%.
Pf growth 48h: Primary qHTS for delayed death inhibitors of the malarial parasite plastid, 48 hour incubation. P. falciparum luciferase growth in erythrocytes, 48 h. Potency, µM (series often up to 28.7 µM), for inactives: at the highest dose activity change, negative = inhibition, usual class: inhibitors. actives 5.9% (n = 310,000). AID 504832, 2011; active means well fitted inhibition curve with a large enough effect; inconclusive means small, poorly fitted or top-dose-only effect, or another doubt; inactive means no such curve, though single readings can be large or run the other way; further: potency means the concentration at half of the fitted maximal effect; on the % scale 0 is the no-effect control and ±100 the full control effect
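Firefly luciferase activity from engineered P. falciparum reports growth; inhibitors lower the luminescent signal. Cultures contained 2% hematocrit erythrocytes at 0.1% final parasitemia.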
Pf growth 96h: Primary qHTS for delayed death inhibitors of the malarial parasite plastid, 96 hour incubation; P. falciparum luciferase reporter growth, 96 h; AID 504834, 2011; actives 6.9% (n = 320,000); Potency, µM (top dose mostly 28.7 µM), without a hit: at the top dose activity change, negative = inhibition, hits mostly inhibitors; active means well fitted inhibition curve with a large enough effect; inconclusive means small, poorly fitted or top-dose-only effect, or another doubt; inactive means no such curve, though single readings can be large or run the other way; further: potency means the concentration at half of the fitted maximal effect; on the % scale 0 is the no-effect control and ±100 the full control effect
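Infected RBCs, 2% Hct / 0.05% parasitemia final; luciferase-reporter P. falciparum; cpd 96 h, 37 C, 5% CO2; luciferase detection reagent; luminescence.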
Shiga inhibitor: A qHTS for Small Molecule Inhibitors of Shiga Toxin | Vero cells, Shiga toxin protein synthesis inhibition reporter | inhibition, % at 38.7 µM | actives 9.2% (n = 290,000) | AID 2315, 2010; in the data active means inhibition mostly above about 28%, no sharp cut-off; inactive means mostly below about 43%; further: 0% is about no effect
NS1 function inh: qHTS Assay for Inhibitors of Influenza NS1 Protein Function. Potency, µM (top dose mostly 46.1 µM), for the others: at the highest dose activity, positive = more growth. actives 0.4% (n = 270,000); further: potency means the concentration at half of the fitted maximal effect; actives are rising curves; nearly all actives have a fitted effect of over 50% in size
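OD600 was taken as the measure of yeast growth restored by compound in an NS1-expressing S. cerevisiae strain. Cells had been washed out of glucose medium and diluted 1:100 into galactose -URA medium, pH 6.0.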
CHX counter: Cycloheximide Counterscreen for Small Molecule Inhibitors of Shiga Toxin | cell reporter, cycloheximide protein synthesis inhibition counterscreen | max response, % | actives 12% (n = 300,000); in the data active means max response mostly above about 13%, no sharp cut-off; inactive means mostly below about 14%; further: read at 38.3 µM for the half of the compounds with a filed dose; 0% is about no effect
SARS PLpro yeast: qHTS of Yeast-based Assay for SARS-CoV PLP; S. cerevisiae expressing SARS-CoV PLpro, growth rescue; Potency, µM (titrated, usually from 32.9 µM), for inactives: at the highest dose activity, positive = growth rescue, actives largely listed as activators; actives 0.19% (n = 330,000); further: potency means the concentration at half of the fitted maximal effect; 0% is about no effect; nearly all actives have a fitted effect of over 55% in size
* hit, by the source's call; ? = inconclusive; / = not tested or not shown; ! = not confirmed by another sample. Unless noted, the call rests on the fitted dose curve.

SMILES	Pf growth 48h	Pf growth 96h	Shiga inhibitor	NS1 function inh	CHX counter	SARS PLpro yeast
O=C(Nc1ccnn1C1CCN(C(=O)CCc2ccc(F)cc2)CC1)C1CCOC1 (stereo not given)	?	1%	15	3%	20*	2%
CCOc1ccc2nc(NC3=NCN(Cc4ccco4)CN3)nc(C)c2c1	?	15µM*	-19	6%	-7	4%
Cc1cc(C)c2sc(NC(=O)c3ccc(N4C(=O)CCC4=O)cc3)nc2c1	-22%	-3%	34	3%	10	1%
O=[N+]([O-])c1cc(/C=N/Nc2nc3ccccc3[nH]2)c(O)cc1O	2.1µM*	0%	104*	?	43*	16µM*
Cc1cc2cc(C(c3nnnn3CC3CCCO3)N3CCCc4ccccc43)c(=O)[nH]c2cc1C (stereo not given)	?	-21%	13	5µM*	12*	-2%
O=C(Nc1ccc(Cl)c(C(F)(F)F)c1)C(=O)N1CCCCC1	81%	?	61	-4%	27*	-29%
COc1ccccc1NC(=O)CN1CCN(CC(=O)Nc2ccc(F)cc2F)CC1	28%	4.1µM*	92*	-2%	32*	0%
CCOC(=O)c1c(C)oc2c1c(/C=N/c1ccccn1)c(O)c1ccccc12	/	/	/	25%	/	/
CCO[C@H]1OC(C(=O)NCc2nc3ccccc3[nH]2)=C[C@@H](c2ccc(C(F)(F)F)cc2)[C@@H]1CCCO	?	1.5µM*	17	-15%	-1	0%
CN(C(=O)CSc1nnc(-c2ccccc2)o1)c1c(N)n(Cc2ccccc2)c(=O)[nH]c1=O	0%	-6%	-6	-5%	-2	-4%
COC(=O)c1c(Sc2ccccc2)c2ccccc2n1C	4%	?	9	1%	-2	-3%
CN(C)S(=O)(=O)c1ccc(Cl)c(C(=O)NNC(=O)Cn2ccc(C(F)(F)F)n2)c1	?	21%	/	/	/	1%
COc1cc(Nc2nc3ccccc3n3nnnc23)cc(OC)c1OC	/	?	69	3%	7	-2%
Cc1ccc2[nH]c(=O)c(CN(Cc3ccccc3)C(=S)NCCCN(C)C)cc2c1	29%	?	48*	-35%	26*	1%
Cc1ccc(CN2C(=O)C(Cc3ccccc3)Nc3ncnc(N4CCCCC4)c32)cc1 (stereo not given)	1.7µM*	4.7µM*	/	/	/	5%
COc1cc2c(cc1OC)CN(Cc1cc(=O)oc3cc(C)c(Cl)cc13)CC2	9.3µM*	?	-2	-1%	-3	6%
NC(N)=NC(N)=Nc1ccccc1 (tested in a mixture with another compound)	/	/	/	-1%	/	/
O=[N+]([O-])c1cc(C(F)(F)F)cc([N+](=O)[O-])c1NCCN1CCNCC1	?	3%	-5	6%	-2	0%
CCOC(=O)c1ccc(Nc2nc(N3CCOCC3)nc(N3CCOCC3)n2)cc1	?	?	-2	4%	-4	2%
CCCCCSc1nc2c(c(=O)[nH]c(=O)n2C)n1C(C)C	?	12µM*	-9	-14%	-5	-5%
O=C(CSCC(=O)NC1CC1)Nc1ccc2ccccc2c1	13µM*	?	0	-13%	-3	-4%
COc1ccc(S(=O)(=O)N2CCC(C(=O)N3CCc4ccccc4C3)CC2)cc1	?	12%	28	-30%	-1	-9%
C#Cc1cccc(NC(=O)c2ccc(Cl)cc2Cl)c1	143%	315%	70*	-11%	20*	-2%
COc1ccc(CCNC(=O)COc2ccc(C)nc2[N+](=O)[O-])cc1OC	2%	-3%	-10	/	-2	-1%
Cc1ccc2nc(NC(=O)C(NS(=O)(=O)c3cccc4nsnc34)C(C)C)sc2c1 (stereo not given)	/	-16%	-12	6%	-8	2%
COc1cc2c(cc1OC)CN(Cc1cc(OC)c(O)c(OC)c1)CC2	-2%	?	2	/	-4	-1%
C/C(=N\NC(=O)C1(C)CC1(Br)Br)c1ccc(NC(=O)c2ccc(C)o2)cc1 (stereo not given)	?	9.3µM*	54*	0%	24*	-2%
O=C(CCl)N1CCCC1c1ccc2c(c1)OCCO2 (stereo not given)	?	?	-10	0%	3	3%
